Screening results: PubChem BioAssay, National Center for Advancing Translational Sciences (NCATS)
3T3 cytotox = cytotoxic compounds in NIH 3T3 cells; NIH 3T3 viability, CellTiter-Glo ATP luminescence, 48-72 h; Potency, µM (titrated, usually from 96.7 µM), without a hit: top-dose activity change, negative = cytotoxicity, usual class: inhibitors; hit rate 4.3% among 94,000; AID 1345082; further: nearly all actives have a fitted effect of over 55% in size
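Luminescent ATP readout (CellTiter-Glo, 10 min RT) after 48 or 72 hr compound exposure of NIH 3T3 cells seeded at 400 cells/well in 1536-well format; quantitative HTS.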
hNpr1 antagonist = human Npr1 receptor antagonism; P16066; Potency, µM (series often up to 46.3 µM), for inactives: at the top dose activity change, negative = inhibition, actives largely listed as inhibitors; AID 1347048; hit rate 1.6% among 76,000; HEK293 hNpr1 GloSensor cGMP, ANP-stimulated luminescence; calls by dose curve; further: nearly all actives have a fitted effect of over 60% in size
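HEK293 cells stably expressing human Npr1 and cGMP GloSensor pGS-40F, loaded 2 h with 2% GloSensor reagent, given compound 30 min at room temperature. Luminescence read before and 20 min after 0.1 nM hNppA.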
HEK293 tox = cytotoxic compounds in HEK 293 cells; hit rate 6.6% among 94,000; Potency, µM (titrated, usually from 115 µM), without a hit: top-dose activity change, negative = cytotoxicity, most hits filed as inhibitors; AID 1345083; HEK 293 viability, ATP luminescence (CellTiter-Glo), 48-72 h; further: nearly all actives have a fitted effect of over 60% in size
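HEK 293 seeded at 250 cells/well receive compound via pintool. After 48 or 72 hr at 37 degree Celsius, 5% CO2 and 95% humidity, CellTiter-Glo is dispensed and luminescence read following 10 min at room temperature.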
Luciferase inh = blocks purified firefly luciferase enzyme activity; P08659; purified P. pyralis luciferase, luminescence, biochemical; Potency, µM (doses to about 115 µM), hits mostly inhibitors; hit rate 2.5% among 76,000; AID 1347043; further: nearly all actives have a fitted effect of over 65% in size
Target sequence (P08659 whole entry, looked up): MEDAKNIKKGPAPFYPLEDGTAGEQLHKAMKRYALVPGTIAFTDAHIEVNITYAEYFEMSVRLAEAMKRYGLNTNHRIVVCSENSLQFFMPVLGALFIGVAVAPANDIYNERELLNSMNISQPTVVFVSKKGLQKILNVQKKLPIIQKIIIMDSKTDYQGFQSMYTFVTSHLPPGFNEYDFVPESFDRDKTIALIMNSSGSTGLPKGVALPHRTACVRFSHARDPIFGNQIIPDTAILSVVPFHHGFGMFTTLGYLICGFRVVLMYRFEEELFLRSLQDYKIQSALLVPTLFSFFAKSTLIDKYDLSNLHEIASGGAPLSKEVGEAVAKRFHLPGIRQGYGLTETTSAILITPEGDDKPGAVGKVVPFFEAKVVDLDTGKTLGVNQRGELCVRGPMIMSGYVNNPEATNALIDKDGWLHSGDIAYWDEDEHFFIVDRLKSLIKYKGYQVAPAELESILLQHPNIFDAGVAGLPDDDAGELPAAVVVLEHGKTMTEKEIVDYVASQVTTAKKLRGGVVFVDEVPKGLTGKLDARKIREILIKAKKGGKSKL
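FLuc 10nM, D-luciferin 10uM, ATP 10uM, Mg acetate 10mM, Tris acetate pH 7.5, Tween/BSA; cpd qHTS; enzyme added last; CCD luminescence.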
GPT2 inh = GPT2 alanine aminotransferase inhibition | Q8TD30 | Recombinant GPT2, coupled pyruvate oxidase/HRP Amplex Red fluorescence | Potency, µM (top dose mostly 57.7 µM), without a hit: at the top dose activity change, negative = inhibition, actives largely listed as inhibitors | hit rate 0.25% among 100,000; further: nearly all actives have a fitted effect of over 60% in size
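GPT2 10ng/uL, a-KG 250uM, L-Ala 2mM, HEPES pH7.5 + 0.0001% Tween; 30 min RT. Then Amplex mix (PO/HRP/ThPP), 30 min RT dark, fluorescence. AOA 50uM used as positive control.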
An asterisk follows results filed as active; i = inactive; ? = inconclusive; / = not tested or not shown; ! = a repeat was not active; [ ] = dose if it differs, or a comment. An excerpt weighted towards active compounds, which were near 10% of everything screened. Unless noted, the call rests on the fitted dose curve; in most records, active means well fitted curve in the direction sought with a large enough effect; inconclusive means small, poorly fitted or top-dose-only effect, or another doubt; inactive means no such curve, though single readings can be large; an effect the other way counts as inactive or inconclusive. On the % scale 0 is the no-effect control and ±100 the full control effect; potency means the concentration at half of the fitted maximal effect.

SMILES	3T3 cytotox	hNpr1 antagonist	HEK293 tox	Luciferase inh	GPT2 inh
Cc1ccncc1C(=O)N1CC(N(C)Cc2cccnc2)C1	5%	-2%	1%	35µM*	i
Cc1ccc(C(=O)N2CCCC(C(=O)N3CCC(N4CCCC4=O)CC3)C2)cc1 (centres undefined)	-17%	/	-14%	/	i
Cc1ccc(NC(=O)N2CCc3c(C(=O)NC(C)c4cccnc4)cccc32)cc1 (centres undefined)	?	4.5µM*	?	0.4µM*	2%
O=[S+]([O-])(NC1CCN(c2ccnc3ccnn23)CC1)c1cccc(C(F)(F)F)c1	?	/	45µM*	/	-15%
COc1ccc(NC(=O)c2ccc3c(c2)OCCN(c2ccccc2)C3)cn1	?	?	?	i	-20%[88.5 µM]
Cc1cccc2c1O[C@H]1[C@H](CO)CN([S+](=O)([O-])Cc3ccccc3)[C@@H]21	?	/	79µM*	/	/
CC1CN(C(=O)C2CCN(c3nc(-c4ccccc4)nc4c3CCC4)CC2)CCN1 (centres undefined)	?	-8%	?	i	-3%
Cc1ccc(-c2cc(N3CCCN(C(=O)c4ccco4)CC3)n[nH]2)cc1C	32µM*	-10%	?	i	i
Cc1nn(-c2ccc(C(F)(F)F)cc2)c(C)c1[C@@H]1C=C[C@@H](NS(=O)(=O)c2cccs2)C1	?	-18%	?	i	-12%
Cc1cn2nc(C(=O)NC3CCCCCC3)cc2c(N2CCCC2)n1	-2%	0%	-1%	i	-1%
Cc1ccc(-c2ccccc2CN2CCN([S+](=O)([O-])c3ccccc3)CC2)cc1Cl	?	/	?	/	-13%
O=C(NCC1CCCO1)Nc1cccc(-c2nnc3n2CCCC3)c1 (centres undefined)	-8%	-12%	8%	i	5%
O=C(NC1CCN(c2ccnc3ccnn23)C1)C1CCCC1 (centres undefined)	?	/	?	/	-8%[88.5 µM]
CCO[C@H]1CN(Cc2ccc(OC)c(OCc3cccc(F)c3)c2)C[C@@H]1O	-24%	-3%	-36%	i	?
COCCCNc1nc(-c2c(C)noc2C)cc2cc(CN(C)C)oc12	?	4%[70.6 µM]	-29%[172 µM]	i	?
COc1ccc(Cl)cc1NC(=O)Cn1c(N(C)Cc2ccccc2)nc(C)cc1=O	?	-12%	?	i	-13%
Cc1cc(=O)n(CC(=O)NC(C)C)c(N2CCc3ccccc3C2)n1	-3%	4%	?	i	i
O=C(NC1CCN(c2nccc(Nc3ccccc3F)n2)CC1)c1ccccc1	?	/	?	/	i
CCC(=O)c1c(O)cc(O)cc1O	/	/	/	/	5µM*
O=[S+]([O-])(c1cccc(C(F)(F)F)c1)N1CCN(Cc2ccccc2-c2cccnc2)CC1	35µM*	/	?	/	4%
O=C1c2c(nc(COc3ccc(F)cc3F)n2Cc2ccccc2)NCCN1CCOc1ccccc1	?	?	45µM*	i	-10%
CN(Cc1cccnc1)Cc1nc(C2(O)CCN(Cc3ccccc3C(F)(F)F)CC2)cs1	?	-21%	45µM*	i	i
COc1ccccc1-c1[nH]nc2ncc(C(=O)NCCc3ccccn3)nc12	?	-2%[70.6 µM]	63µM*	i	3%[88.5 µM]
Cc1ccc(-c2noc([C@@H]3C[C@@H](O)CN3Cc3ccccc3O)n2)cc1F	45µM*	1%[70.6 µM]	?	50µM*	-2%[88.5 µM]
O=C(C1CCCC1)N1CC2(CCN(Cc3cccnc3)C2)Cc2ccccc21 (centres undefined)	?	/	45µM*	/	?
SMILES	3T3 cytotox	hNpr1 antagonist	HEK293 tox	Luciferase inh	GPT2 inh
CC(C)Cn1c(=O)c(C(=O)N2CCCCC2)nc2cccnc21	-18%[138 µM]	/	3%[172 µM]	/	i
COCC1CN(S(=O)(=O)c2ccc(C)c(F)c2)CC12CCNCC2 (centres undefined)	-26%	1%	-7%	i	?
COc1ccccc1-c1nc(C(=O)NCc2ccc3c(c2)OCO3)n2ccncc12	-22%	-16%	?	i	-7%
CCCCC(=O)N1CCC(N(Cc2ccccc2)C2CCOCC2)CC1	-20%	-1%	?	i	i
CC1=C[C@@H](CN2CCN(c3ncccn3)CC2)[C@H](C(C)C)C[C@H]1Cc1nnc(COc2ccc(F)cc2)o1	40µM*	-25%	25µM*	i	i
O=C(NCCc1ccccc1)N1CC(Oc2ccccc2-c2nc(-c3ccccc3)no2)C1	28µM*	-5%	22µM*	?	i
COc1cccc(-c2ccc(C(=O)N3CCC(C(=O)NCCc4ccc(F)cc4)CC3)cc2)c1	?	/	?	/	5%
O=C(Nc1cc(-c2cccnc2)nn1-c1ccccc1)C1CC1	-4%[138 µM]	/	i	/	i
COC1CCN(C(=O)Cc2c[nH]c3ncc(-c4cccnc4)cc23)CC1	79µM*	1%[70.6 µM]	4%[172 µM]	i	-26%[88.5 µM]
O=C(NCC1CC1)c1ccc2nnc(-c3cc(C(F)(F)F)cc(C(F)(F)F)c3)n2c1	?	/	?	/	-6%
CN(Cc1ccc(-c2ccccc2)cc1)C(=O)Cc1ccccn1	?	?	63µM*	?	i
O=C([C@H]1O[C@H](CCN2CCN(Cc3ccccc3)CC2)CC[C@@H]1O)N1CCN(c2ccc(F)cc2)CC1	-21%	-22%	?	i	i
CCc1cc(=O)n(CC(=O)NCc2cccc(OC)c2)c(N2CCOCC2)n1	2%	2%	1%	i	2%
Cc1nn(-c2ccccn2)c(C)c1[C@@H]1C=C[C@@H](NC(=O)NC(C)C)C1	?	1%[70.6 µM]	-24%[172 µM]	?	-18%[88.5 µM]
COc1ccc(-c2nn(-c3ccccc3C)cc2CN2CCCN(C)CC2)cc1F	?	5%	?	i	-12%
COCC1CN(S(=O)(=O)c2ccc3c(c2)CCCC3)CC12CCNCC2 (centres undefined)	?	-1%	?	i	i
O=C1c2cnc(-c3ccc(Oc4ccccc4)cc3)nc2OCCN1CC1CC1	28µM*	7.1µM*	?	?	-11%[88.5 µM]
O=C1c2cnc(-c3cccc(O)c3)nc2OCCN1c1cccc(C(F)(F)F)c1	?	-23%[70.6 µM]	?	i	?
COc1ccc(-c2[nH]nc3ncc(C(=O)N4CC(O)C4)nc23)c(C)c1	7.9µM*	-3%[70.6 µM]	?	i	1%[88.5 µM]
O=C(Cc1cccc(Cl)c1)NCCNC(=O)c1ccc(-c2cncnc2)cc1	-21%	/	-20%	/	/
CCOc1ccccc1NC(=O)Nc1cccc(-c2ccc(N3CCCC3)nn2)c1	-25%	-24%	-22%	6.3µM*	-15%
